# Data reported in PubChem BioAssay.
# Activity calls are given as the source filed them. Unless noted, how the calls were made is not given here.
# Tests used:
# [1] = anti-His antibody binders, primary screen, artefact control for SMM control protein annotation, biochemical, small-molecule microarray, 635 nm fluorescence (AID 1128); conditions: anti-His Alexa647 antibody binding, higher = more signal;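 further: score merges feature fluorescence with signal-to-noise for each printed compound spot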
# [2] = system: Human papillomavirus type 1a E7 protein (residues 1-88); assay: HPV1a E7 small-molecule binders, primary screen, biochemical, small-molecule microarray, residues 1-88, 635 nm (AID 1129); conditions: small-molecule microarray binding, fluorescence 635 nm; higher = more signal
# [3] = molecular target: Focal adhesion kinase 1 (Homo sapiens) (UniProt Q05397); assay: small-molecule microarray binders of FAK, primary screen, biochemical, 635/667 nm fluorescence, BSA, DTT (AID 1130); conditions: PTK2 binding, 635 nm fluorescence, higher = more signal;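 further: composite of spot emission at 667 nm and signal to noise over triplicate slides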
# [4] = system: Fibrinogen (Alexa647-labelled); assay: fibrinogen binders on compound microarrays, profiling panel, artefact control for SMM control-protein annotation, biochemical, small-molecule microarray, 635/667 nm fluorescence (AID 1131); conditions: fibrinogen-A647 binding fluorescence, higher = more signal;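 further: z-score merges 667 nm fluorescence with per-spot signal-to-noise over triplicate slides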
# [5] = molecular target: Follistatin (Homo sapiens) (UniProt P19883); assay: follistatin binders on small-molecule microarrays, primary screen, biochemical, small-molecule microarray, 635/667 nm fluorescence (AID 1132); conditions: FST binding, 635 nm fluorescence, higher = more signal
# [6] = molecular target: Fibroblast growth factor 2 (Homo sapiens) (UniProt P09038); assay: FGF2 binders on small-molecule microarrays, primary screen, biochemical, small-molecule microarray, 635/667 nm fluorescence (AID 1133); conditions: small-molecule microarray binding, FGF2, fluorescence 635/667; higher = more signal
# [7] = mitochondrial membrane potential change in A549 cells, profiling panel, cell-based, JC-1 fluorescence, basal, 24 h, 100 nL (AID 1138); conditions: higher = more signal;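 further: A549 lung adenocarcinoma cells under basal conditions with no added stimulus; test concentration not given here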
# Lefty1 = Lefty1 binders on small-molecule microarrays, primary screen, biochemical, small-molecule microarray, 635/667 nm fluorescence (AID 1139); conditions: small-molecule microarray binding, fluorescence 635/667; higher = more signal
# [8] = system: wheat germ agglutinin (Triticum aestivum), Alexa647-labelled; assay: wheat germ agglutinin binders on compound microarrays, profiling panel, artefact control for SMM control-protein annotation, biochemical, small-molecule microarray, 635/667 nm fluorescence (AID 1140); conditions: WGA-A647 binding, 635 nm fluorescence, higher = more signal;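 further: score merges 667 nm feature emission with signal to noise over triplicate slides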
# [9] = molecular target: Luciferin 4-monooxygenase (Photinus pyralis) (UniProt P08659); assay: firefly luciferase enzyme inhibitors, primary screen, biochemical, luminescence, purified enzyme, 2006 set (AID 1141); conditions: SteadyGlo luminescence, 30 min, higher = more signal, called active from +8 up or from −8 down;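 further: cell-free assay with purified firefly luciferase at 100 ng per well in PBS; test concentration not given here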
# [10] = system: Wnt5a (protein binding on small-molecule microarray); assay: Wnt5a binders on small-molecule microarray, primary screen, biophysical, 635/667 nm fluorescence (AID 1142); conditions: 635 nm fluorescence, higher = more signal;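 further: fluorescence read at 667 nm with signal to noise per printed feature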
# [11] = cell viability in Huh7 cells, primary screen, cytotoxicity control for HCV replication inhibitor project, CellTiter-Glo luminescence, basal, 48 h (AID 1143); conditions: Huh7 HCV replicon, higher = more signal, called active from +8 up or from −8 down;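 further: Huh7 hepatoma cells carrying a hepatitis C replication reporter with no stimulus; test concentration not given here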
# [12] = P. aeruginosa biofilm formation inhibitors, primary screen, PAO1 strain, BacTiter-Glo luminescence, LB-PBS (AID 1144); conditions: 12 h, higher = more signal
# [13] = CREB reporter modulators without forskolin, primary screen, cell-based, PC12, CRE-LacZ reporter, unstimulated (AID 1145); conditions: no forskolin, luminescence, 4.5 h, higher = more signal, called active from +8 up or from −8 down
# [14] = CREB reporter modulators under forskolin, primary screen, cell-based, PC12, CRE-LacZ reporter, forskolin-stimulated (AID 1146); conditions: luminescence, 4.5 h, higher = more signal, called active from +8 up or from −8 down;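 further: PC12 cells with 6xCRE LacZ reporter stimulated by forskolin 10 µM; beta-galactosidase reporter signal reflecting CREB driven transcription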
# [15] = molecular target: Streptavidin (Streptomyces avidinii) (UniProt P22629); assay: streptavidin binders on small-molecule microarray, primary screen, artefact control for SMM compound annotation, biophysical, 635/667 nm fluorescence (AID 1147); conditions: streptavidin binding, higher = more signal;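 further: signal reflects streptavidin binding to arrayed compounds as a control protein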
# [16] = small-molecule binders of probe aInhba, primary screen, biochemical, small-molecule microarray, 635/667 nm fluorescence (AID 1148); conditions: higher = more signal;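 further: score merges 667nm spot fluorescence with signal-to-noise for antibody binding to printed compounds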
# Torsin-1A (Homo sapiens) [17] = molecular target: Torsin-1A (Homo sapiens) (UniProt O14656); assay: torsin A binders from cell lysate, primary screen, small-molecule microarray, wild-type, 635/667 nm (AID 1149); conditions: COS7 hTOR1A-WT lysate, 635 nm fluorescence, higher = more signal
# Torsin-1A (Homo sapiens) [18] = molecular target: Torsin-1A (Homo sapiens) (UniProt O14656); assay: small-molecule binders of mutant TOR1A in lysate, primary screen, cell lysate, small-molecule microarray, COS7 lysate, 635/667 nm fluorescence (AID 1150); conditions: COS7 hTOR1A mutant lysate, 635 nm fluorescence, higher = more signal;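 further: score pools 667 nm emission and signal to noise measuring lysate protein binding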
# [19] = system: Sonic hedgehog protein (Shh); assay: small-molecule binders of Shh protein, primary screen, biochemical, small-molecule microarray, 635/667 nm fluorescence (AID 1151); conditions: small-molecule microarray binding, 635 nm fluorescence; higher = more signal;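 further: Shh protein binding to compounds spotted on small-molecule microarray slides; score combines spot fluorescence intensity with signal-to-noise across triplicate slides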
# Sequence of Follistatin (Homo sapiens) (P19883 whole entry, looked up): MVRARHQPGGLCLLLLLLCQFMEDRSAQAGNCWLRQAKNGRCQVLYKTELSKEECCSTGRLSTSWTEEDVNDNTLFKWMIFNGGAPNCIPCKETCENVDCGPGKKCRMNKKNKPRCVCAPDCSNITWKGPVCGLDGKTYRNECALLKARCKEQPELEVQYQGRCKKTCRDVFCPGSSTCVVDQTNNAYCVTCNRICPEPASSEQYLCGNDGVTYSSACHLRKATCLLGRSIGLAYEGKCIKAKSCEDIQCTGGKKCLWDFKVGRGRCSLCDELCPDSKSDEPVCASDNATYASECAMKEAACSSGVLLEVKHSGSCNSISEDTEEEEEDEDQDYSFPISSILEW
# Sequence of Focal adhesion kinase 1 (Homo sapiens) (Q05397 whole entry, looked up): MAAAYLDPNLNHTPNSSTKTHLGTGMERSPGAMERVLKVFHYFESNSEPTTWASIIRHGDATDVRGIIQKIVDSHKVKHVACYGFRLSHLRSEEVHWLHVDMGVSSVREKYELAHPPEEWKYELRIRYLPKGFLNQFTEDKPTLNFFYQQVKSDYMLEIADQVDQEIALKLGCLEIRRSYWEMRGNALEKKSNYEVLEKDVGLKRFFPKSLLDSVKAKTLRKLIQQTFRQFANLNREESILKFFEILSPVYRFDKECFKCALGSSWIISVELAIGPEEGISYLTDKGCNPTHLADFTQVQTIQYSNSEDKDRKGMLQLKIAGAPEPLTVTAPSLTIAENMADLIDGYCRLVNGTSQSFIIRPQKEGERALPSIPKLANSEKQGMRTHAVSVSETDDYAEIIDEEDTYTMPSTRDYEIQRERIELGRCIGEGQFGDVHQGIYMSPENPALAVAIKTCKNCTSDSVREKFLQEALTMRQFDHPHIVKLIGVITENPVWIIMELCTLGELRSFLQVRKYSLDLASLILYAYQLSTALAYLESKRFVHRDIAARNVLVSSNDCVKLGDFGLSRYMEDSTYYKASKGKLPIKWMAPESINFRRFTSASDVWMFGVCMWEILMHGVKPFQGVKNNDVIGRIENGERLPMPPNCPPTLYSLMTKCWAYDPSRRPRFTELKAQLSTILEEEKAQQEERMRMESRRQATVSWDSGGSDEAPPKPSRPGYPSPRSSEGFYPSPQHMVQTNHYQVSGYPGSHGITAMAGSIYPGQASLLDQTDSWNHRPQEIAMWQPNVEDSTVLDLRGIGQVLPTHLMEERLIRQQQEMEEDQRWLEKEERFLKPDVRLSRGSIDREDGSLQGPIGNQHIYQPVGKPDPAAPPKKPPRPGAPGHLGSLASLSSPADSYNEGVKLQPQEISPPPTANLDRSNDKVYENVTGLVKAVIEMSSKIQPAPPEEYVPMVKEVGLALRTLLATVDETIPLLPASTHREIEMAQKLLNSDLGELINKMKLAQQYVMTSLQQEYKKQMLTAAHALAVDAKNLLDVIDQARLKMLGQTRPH
# Sequence of Streptavidin (Streptomyces avidinii) (P22629 whole entry, looked up): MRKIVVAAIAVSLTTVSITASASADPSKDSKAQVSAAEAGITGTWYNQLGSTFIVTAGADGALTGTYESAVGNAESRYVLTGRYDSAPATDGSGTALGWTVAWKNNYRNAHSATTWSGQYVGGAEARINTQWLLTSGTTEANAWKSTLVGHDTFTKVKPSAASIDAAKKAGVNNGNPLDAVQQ
# Sequence of Fibroblast growth factor 2 (Homo sapiens) (P09038 whole entry, looked up): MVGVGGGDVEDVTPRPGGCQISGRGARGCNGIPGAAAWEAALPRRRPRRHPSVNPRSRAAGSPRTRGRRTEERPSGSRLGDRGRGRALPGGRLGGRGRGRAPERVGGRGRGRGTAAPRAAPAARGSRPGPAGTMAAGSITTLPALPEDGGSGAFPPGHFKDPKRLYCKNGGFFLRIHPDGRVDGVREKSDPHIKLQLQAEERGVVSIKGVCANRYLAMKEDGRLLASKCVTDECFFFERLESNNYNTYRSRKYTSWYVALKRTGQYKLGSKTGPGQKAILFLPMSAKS
# Sequence of Torsin-1A (Homo sapiens) (O14656 whole entry, looked up): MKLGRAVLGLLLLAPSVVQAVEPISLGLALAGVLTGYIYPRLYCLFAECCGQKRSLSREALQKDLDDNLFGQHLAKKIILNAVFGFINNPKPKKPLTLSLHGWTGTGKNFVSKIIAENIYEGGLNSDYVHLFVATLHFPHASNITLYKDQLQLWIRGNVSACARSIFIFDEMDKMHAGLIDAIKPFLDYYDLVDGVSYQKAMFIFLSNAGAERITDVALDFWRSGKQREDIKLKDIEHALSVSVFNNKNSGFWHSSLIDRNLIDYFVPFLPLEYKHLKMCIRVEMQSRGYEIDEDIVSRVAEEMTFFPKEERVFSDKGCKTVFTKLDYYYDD
# Sequence of Luciferin 4-monooxygenase (Photinus pyralis) (P08659 whole entry, looked up): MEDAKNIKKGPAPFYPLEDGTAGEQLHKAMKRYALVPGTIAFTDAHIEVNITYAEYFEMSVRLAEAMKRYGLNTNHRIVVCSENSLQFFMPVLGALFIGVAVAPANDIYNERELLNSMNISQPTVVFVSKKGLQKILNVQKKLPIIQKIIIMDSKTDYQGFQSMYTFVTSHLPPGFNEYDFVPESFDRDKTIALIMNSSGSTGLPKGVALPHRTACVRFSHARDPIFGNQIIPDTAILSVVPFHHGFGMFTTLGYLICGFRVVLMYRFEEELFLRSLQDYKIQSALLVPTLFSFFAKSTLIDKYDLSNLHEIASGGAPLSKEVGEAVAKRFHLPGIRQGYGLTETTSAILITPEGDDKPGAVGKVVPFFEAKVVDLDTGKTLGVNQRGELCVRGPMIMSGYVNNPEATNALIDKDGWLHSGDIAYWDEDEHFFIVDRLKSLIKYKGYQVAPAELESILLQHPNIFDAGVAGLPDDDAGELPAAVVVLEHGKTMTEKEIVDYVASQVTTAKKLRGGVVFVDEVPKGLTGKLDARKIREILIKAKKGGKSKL
Compound,composite z-score [1],composite z-score [2],composite z-score [3],composite z-score [4],composite z-score [5],composite z-score [6],z-score [7],composite z-score (Lefty1),composite z-score [8],z-score [9],composite z-score [10],z-score [11],z-score [12],z-score [13],z-score [14],composite z-score [15],composite z-score [16],composite z-score (Torsin-1A (Homo sapiens) [17]),composite z-score (Torsin-1A (Homo sapiens) [18]),composite z-score [19]
C[N+](C)(C)CCCC[C@@H]1NC(=O)[C@@H]2C[C@H](C(=O)O)[C@H](c3cccc(OCCO)c3)N2C1=O,0.0065,-0.586,-0.466,-1.46,1.45,1.5,1.08,0.135,0.218,-1.99 (inactive),-0.0257,-0.63 (inactive),-0.773 (inactive),-0.671 (inactive),-0.471 (inactive),-1.01,-0.179,0.405,0.171,0.976
COCCOC(=O)N1C(=O)[C@@]2(c3cc(C#CCNC(N)=O)ccc31)[C@H](c1ccc(OCCO)cc1)N1[C@H](c3ccccc3)[C@H](c3ccccc3)OC(=O)[C@H]1[C@@H]2C(=O)N1CCN(c2ncccn2)CC1,0.122,1.09,1.58,0.72,1.41,1.24,-1.57,0.411,0.447,-1.23 (inactive),0.333,0.0075 (inactive),0.443 (inactive),0.212 (inactive),0.675 (inactive),0.651,-0.024,0.833,0.581,0.983
N#Cc1ccc(NN2C(C(O)c3ccco3)C=CC3C(=O)N(c4ccccc4)C(=O)C32)cc1 (stereo not given),0.716,-0.0085,0.788,0.251,0.552,-0.302,-0.244,-0.231,0.754,-0.72 (inactive),0.0896,1.34 (inactive),-0.768 (inactive),-0.136 (inactive),0.2 (inactive),0.252,0.0183,0.135,-0.236,-0.0404
C=CC[C@@]1(C(=O)NCC(O)CO)N=C(c2ccc(OCCCO)cc2)O[C@@H]1c1ccccc1 (stereo not given in full),1.98,0.932,0.307,0.543,1.44,1.02,1.01,0.0457,1.27,-1.31 (inactive),1.19,-0.834 (inactive),0.627 (inactive),0.685 (inactive),-0.458 (inactive),0.145,0.524,0.373,2.47,-0.702
CCOC(=O)C[C@H]1[C@H](OC(=O)c2cc3ccccc3oc2=O)[C@@H](NC(=O)c2ccc3ccccc3n2)c2cc(OCCCO)ccc2N1C(=O)c1ccc2ccccc2n1,0.81,0.784,0.114,0.541,0.99,0.818,1.1,1.44,0.131,-0.204 (inactive),0.27,-0.529 (inactive),0.954 (inactive),11.8 (active),-1.72 (inactive),0.617,0.539,0.916,0.378,1.46
